# The full data set covers some 8,800 targets. This sample favours those with a hit. About 0.5% of all pairs of compound and target were hits. Unmarked numbers belong to inactive results.
# Legend:
# Experiment in all cases: log2 fold change, soluble protein after heating vs DMSO (PISA); higher = thermal stabilisation; K562 lysate, 10 uM; active = over 0.2 and 3.5 SD of the protein, either way, in both replicates (recomputed)
# alvocidib = compound: CN1CC[C@H](c2c(O)cc(O)c3c(=O)cc(-c4ccccc4Cl)oc23)[C@H](O)C1 [alvocidib]
# How it was run: (§1)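 Following dounce homogenisation of K562 pellets in PBS pH 7.4 with 1 mM MgCl2, crude extract at 1 mg/mL protein was incubated for 30 min with 10 μM compound. Aliquots were then heated for 3 min over 48°C-58°C and pooled, NP-40 was added to 0.5% at 4°C, and soluble protein was recovered as the supernatant at 21,000xg for 90 min. Channel-sum-equalised TMTpro 16plex LC-MS/MS quantified this protein. Each value, from duplicates, is a log-two fold change in thermal stability relative to solvent controls.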
# Tubastatin A = compound: CN1CCc2c(c3ccccc3n2Cc2ccc(C(=O)NO)cc2)C1 [Tubastatin A]
# How it was run: as §1
# [1] = compound: CNC(=O)C1=CC=CC=C1NC2=NC(=NC=C2Cl)NC3=C(C=C(C=C3)N4CCOCC4)OC
# How it was run: as §1
# defactinib = compound: CNC(=O)c1ccc(Nc2ncc(C(F)(F)F)c(NCc3nccnc3N(C)S(C)(=O)=O)n2)cc1 [defactinib]
# How it was run: as §1
# [2] = compound: CNc1nc(-c2ccc3c(N)n[nH]c3c2)cc(N2C[C@@H](C(=O)NC3CCCCC3)CC[C@H]2C)n1
# How it was run: as §1
# encorafenib = compound: COC(=O)N[C@@H](C)CNc1nccc(-c2cn(C(C)C)nc2-c2cc(Cl)cc(NS(C)(=O)=O)c2F)n1 [encorafenib]
# How it was run: as §1
# [3] = compound: COC(=O)[C@H](CCSC)NC(=O)C1=C(C=C(C=C1)NC[C@H](CS)N)C2=CC=CC=C2
# How it was run: as §1
# alisertib = compound: COc1cc(Nc2ncc3c(n2)-c2ccc(Cl)cc2C(c2c(F)cccc2OC)=NC3)ccc1C(=O)O [alisertib]
# How it was run: as §1
# [4] = compound: COc1cc2nc(-c3cc(F)ccc3O)nc(N[C@@H]3CNC[C@H]3C(C)(C)O)c2cc1OC
# How it was run: as §1
# gefitinib = compound: COc1cc2ncnc(Nc3ccc(F)c(Cl)c3)c2cc1OCCCN1CCOCC1 [gefitinib]
# How it was run: as §1
# lapatinib = compound: CS(=O)(=O)CCNCc1ccc(-c2ccc3ncnc(Nc4ccc(OCc5cccc(F)c5)c(Cl)c4)c3c2)o1 [lapatinib]
# How it was run: as §1
# pictilisib = compound: CS(=O)(=O)N1CCN(Cc2cc3nc(-c4cccc5[nH]ncc45)nc(N4CCOCC4)c3s2)CC1 [pictilisib]
# How it was run: as §1
# crizotinib = compound: C[C@@H](Oc1cc(-c2cnn(C3CCNCC3)c2)cnc1N)c1c(Cl)ccc(F)c1Cl [crizotinib]
# How it was run: as §1
# [5] = compound: C[C@H](C1=CC=C(C=C1)C(=O)NC2=C3C=CNC3=NC=C2)N
# How it was run: as §1
# duvelisib = compound: C[C@H](Nc1ncnc2nc[nH]c12)c1cc2cccc(Cl)c2c(=O)n1-c1ccccc1 [duvelisib]
# How it was run: as §1
# gandotinib = compound: Cc1cc(Nc2cc(CN3CCOCC3)c3nc(C)c(Cc4ccc(Cl)cc4F)n3n2)n[nH]1 [gandotinib]
# How it was run: as §1
# tozasertib = compound: Cc1cc(Nc2cc(N3CCN(C)CC3)nc(Sc3ccc(NC(=O)C4CC4)cc3)n2)n[nH]1 [tozasertib]
# How it was run: as §1
# doramapimod = compound: Cc1ccc(-n2nc(C(C)(C)C)cc2NC(=O)Nc2ccc(OCCN3CCOCC3)c3ccccc23)cc1 [doramapimod]
# How it was run: as §1
# bafetinib = compound: Cc1ccc(NC(=O)c2ccc(CN3CC[C@H](N(C)C)C3)c(C(F)(F)F)c2)cc1Nc1nccc(-c2cncnc2)n1 [bafetinib]
# How it was run: as §1
# [6] = compound: Cc1cccc(CC(=O)N2CCc3c2ccc(-c2cn(C)c4ncnc(N)c24)c3F)n1
# How it was run: as §1
# Chain of UniProt P84157 (P84157 whole entry, looked up): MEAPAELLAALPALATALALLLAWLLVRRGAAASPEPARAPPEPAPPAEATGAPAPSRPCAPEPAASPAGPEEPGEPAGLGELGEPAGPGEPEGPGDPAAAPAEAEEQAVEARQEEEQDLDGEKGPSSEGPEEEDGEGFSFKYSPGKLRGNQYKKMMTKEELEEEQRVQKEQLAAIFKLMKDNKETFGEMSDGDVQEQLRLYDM
# Chain of UniProt Q14934 (Q14934 whole entry, looked up): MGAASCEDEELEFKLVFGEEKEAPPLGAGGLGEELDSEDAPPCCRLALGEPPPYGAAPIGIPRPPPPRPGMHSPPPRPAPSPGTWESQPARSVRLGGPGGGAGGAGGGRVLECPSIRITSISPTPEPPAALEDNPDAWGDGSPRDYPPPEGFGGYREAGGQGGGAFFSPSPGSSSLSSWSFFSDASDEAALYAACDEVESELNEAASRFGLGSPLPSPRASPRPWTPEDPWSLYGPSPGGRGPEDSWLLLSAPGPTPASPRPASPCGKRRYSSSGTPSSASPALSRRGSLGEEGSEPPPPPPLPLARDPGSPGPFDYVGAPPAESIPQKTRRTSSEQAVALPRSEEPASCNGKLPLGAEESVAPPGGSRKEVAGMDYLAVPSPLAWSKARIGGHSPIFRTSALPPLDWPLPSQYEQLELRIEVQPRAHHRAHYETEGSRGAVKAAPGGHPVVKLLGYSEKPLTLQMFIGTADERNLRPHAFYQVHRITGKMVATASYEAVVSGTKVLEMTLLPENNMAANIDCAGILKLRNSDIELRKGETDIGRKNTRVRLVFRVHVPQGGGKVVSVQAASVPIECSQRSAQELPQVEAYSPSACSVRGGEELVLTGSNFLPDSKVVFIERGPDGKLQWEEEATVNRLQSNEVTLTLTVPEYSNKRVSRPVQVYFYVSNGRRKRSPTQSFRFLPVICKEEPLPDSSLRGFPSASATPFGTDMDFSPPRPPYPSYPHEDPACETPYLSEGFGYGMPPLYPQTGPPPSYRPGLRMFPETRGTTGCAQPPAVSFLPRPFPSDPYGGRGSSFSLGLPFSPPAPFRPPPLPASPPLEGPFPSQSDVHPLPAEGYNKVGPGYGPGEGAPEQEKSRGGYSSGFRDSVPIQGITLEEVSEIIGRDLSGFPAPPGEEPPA
# Chain of UniProt Q96RE7 (Q96RE7 whole entry, looked up): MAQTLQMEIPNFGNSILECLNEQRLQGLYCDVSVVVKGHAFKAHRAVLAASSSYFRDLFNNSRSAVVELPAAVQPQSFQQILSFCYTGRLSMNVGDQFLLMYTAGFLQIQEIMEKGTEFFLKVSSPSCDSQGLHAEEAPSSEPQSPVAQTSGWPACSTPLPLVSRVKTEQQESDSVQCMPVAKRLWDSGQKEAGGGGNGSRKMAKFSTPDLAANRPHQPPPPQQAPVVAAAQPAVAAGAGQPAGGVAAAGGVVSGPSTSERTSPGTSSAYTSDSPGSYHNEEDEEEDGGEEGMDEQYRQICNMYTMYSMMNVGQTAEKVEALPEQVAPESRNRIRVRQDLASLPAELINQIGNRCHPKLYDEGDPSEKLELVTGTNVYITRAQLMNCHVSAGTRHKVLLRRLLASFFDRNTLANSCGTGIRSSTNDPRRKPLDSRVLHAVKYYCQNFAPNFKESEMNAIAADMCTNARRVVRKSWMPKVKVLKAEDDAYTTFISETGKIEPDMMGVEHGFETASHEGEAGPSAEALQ
# Chain of UniProt Q01968 (Q01968 whole entry, looked up): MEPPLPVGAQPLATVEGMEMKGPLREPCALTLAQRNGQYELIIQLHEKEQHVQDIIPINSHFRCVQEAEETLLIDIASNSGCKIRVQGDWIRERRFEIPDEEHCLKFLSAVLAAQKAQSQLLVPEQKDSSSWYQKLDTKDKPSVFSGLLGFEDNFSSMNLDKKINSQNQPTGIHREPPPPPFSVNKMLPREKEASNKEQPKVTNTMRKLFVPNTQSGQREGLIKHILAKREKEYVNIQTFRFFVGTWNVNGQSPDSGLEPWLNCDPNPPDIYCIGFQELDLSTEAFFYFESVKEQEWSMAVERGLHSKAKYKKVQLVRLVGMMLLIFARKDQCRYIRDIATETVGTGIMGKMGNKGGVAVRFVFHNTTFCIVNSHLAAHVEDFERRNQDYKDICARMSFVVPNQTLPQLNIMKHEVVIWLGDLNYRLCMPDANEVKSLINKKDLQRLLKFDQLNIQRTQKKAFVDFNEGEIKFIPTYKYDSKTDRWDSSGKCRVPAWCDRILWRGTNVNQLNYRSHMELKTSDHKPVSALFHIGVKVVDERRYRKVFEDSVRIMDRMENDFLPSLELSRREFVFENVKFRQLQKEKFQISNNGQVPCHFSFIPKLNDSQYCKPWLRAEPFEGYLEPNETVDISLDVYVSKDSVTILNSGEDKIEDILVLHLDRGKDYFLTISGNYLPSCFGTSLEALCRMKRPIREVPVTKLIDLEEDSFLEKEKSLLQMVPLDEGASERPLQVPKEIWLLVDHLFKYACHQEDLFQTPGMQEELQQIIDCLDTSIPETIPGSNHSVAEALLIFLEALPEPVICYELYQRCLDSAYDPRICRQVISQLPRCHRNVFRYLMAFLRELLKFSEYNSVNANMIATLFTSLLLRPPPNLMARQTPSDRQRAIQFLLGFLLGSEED
# Chain of UniProt P04181 (P04181 whole entry, looked up): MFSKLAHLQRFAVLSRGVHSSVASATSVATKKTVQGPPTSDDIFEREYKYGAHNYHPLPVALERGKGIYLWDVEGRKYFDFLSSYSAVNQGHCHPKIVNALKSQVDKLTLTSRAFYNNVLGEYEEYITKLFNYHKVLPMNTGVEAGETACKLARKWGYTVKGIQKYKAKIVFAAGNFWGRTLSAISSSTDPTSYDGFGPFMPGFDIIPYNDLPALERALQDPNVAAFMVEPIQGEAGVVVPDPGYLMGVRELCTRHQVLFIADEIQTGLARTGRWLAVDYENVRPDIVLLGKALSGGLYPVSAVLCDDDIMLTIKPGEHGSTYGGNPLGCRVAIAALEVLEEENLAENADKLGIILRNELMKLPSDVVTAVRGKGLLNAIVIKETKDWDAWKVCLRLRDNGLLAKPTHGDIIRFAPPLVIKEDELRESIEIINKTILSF
# Chain of UniProt Q15233 (Q15233 whole entry, looked up): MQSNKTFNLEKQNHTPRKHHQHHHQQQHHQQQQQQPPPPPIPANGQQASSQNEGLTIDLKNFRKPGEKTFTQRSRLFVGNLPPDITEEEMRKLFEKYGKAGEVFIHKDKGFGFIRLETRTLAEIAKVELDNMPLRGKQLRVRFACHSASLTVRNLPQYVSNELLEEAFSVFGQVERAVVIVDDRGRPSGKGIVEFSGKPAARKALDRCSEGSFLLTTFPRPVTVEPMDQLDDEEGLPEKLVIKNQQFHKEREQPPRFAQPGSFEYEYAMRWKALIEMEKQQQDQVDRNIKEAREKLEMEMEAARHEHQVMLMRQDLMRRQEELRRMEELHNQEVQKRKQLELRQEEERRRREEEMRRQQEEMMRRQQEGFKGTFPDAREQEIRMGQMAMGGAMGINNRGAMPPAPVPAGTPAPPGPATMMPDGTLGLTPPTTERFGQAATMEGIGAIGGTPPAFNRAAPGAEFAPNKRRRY
# Chain of UniProt P47900 (P47900 whole entry, looked up): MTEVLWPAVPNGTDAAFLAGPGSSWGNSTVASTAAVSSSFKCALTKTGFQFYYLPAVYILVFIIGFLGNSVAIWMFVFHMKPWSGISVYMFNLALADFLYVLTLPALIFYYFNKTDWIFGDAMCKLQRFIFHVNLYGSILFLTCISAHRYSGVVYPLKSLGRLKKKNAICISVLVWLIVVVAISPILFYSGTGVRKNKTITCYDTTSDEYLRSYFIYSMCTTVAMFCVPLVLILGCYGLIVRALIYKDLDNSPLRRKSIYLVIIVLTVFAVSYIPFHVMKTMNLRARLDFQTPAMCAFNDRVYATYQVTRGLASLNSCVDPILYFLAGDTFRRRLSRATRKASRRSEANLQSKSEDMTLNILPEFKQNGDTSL
# Chain of UniProt P03928 (P03928 whole entry, looked up): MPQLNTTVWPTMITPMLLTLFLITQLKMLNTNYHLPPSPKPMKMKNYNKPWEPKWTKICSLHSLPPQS
# Chain of UniProt P53370 (P53370 whole entry, looked up): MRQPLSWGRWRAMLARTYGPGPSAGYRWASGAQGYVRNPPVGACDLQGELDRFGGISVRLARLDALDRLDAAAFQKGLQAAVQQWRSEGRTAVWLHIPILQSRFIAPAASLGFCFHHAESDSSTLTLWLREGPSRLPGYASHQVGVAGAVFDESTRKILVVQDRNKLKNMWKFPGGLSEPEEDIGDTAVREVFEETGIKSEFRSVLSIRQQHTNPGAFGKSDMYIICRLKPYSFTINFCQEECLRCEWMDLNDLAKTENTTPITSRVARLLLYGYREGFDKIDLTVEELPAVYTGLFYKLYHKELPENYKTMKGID
# Chain of UniProt Q9NZJ9 (Q9NZJ9 whole entry, looked up): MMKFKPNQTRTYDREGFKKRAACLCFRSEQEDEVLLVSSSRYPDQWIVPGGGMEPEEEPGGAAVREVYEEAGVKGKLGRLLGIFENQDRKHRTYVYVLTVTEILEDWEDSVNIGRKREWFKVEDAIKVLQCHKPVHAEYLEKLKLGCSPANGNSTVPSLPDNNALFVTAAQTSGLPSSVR
# Chain of UniProt Q5JRK9 (Q5JRK9 whole entry, looked up): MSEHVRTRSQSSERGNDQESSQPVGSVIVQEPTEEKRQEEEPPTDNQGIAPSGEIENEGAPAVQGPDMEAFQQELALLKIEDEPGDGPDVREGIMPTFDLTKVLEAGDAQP
Target,log2 fold change (alvocidib),log2 fold change (Tubastatin A),log2 fold change [1],log2 fold change (defactinib),log2 fold change [2],log2 fold change (encorafenib),log2 fold change [3],log2 fold change (alisertib),log2 fold change [4],log2 fold change (gefitinib),log2 fold change (lapatinib),log2 fold change (pictilisib),log2 fold change (crizotinib),log2 fold change [5],log2 fold change (duvelisib),log2 fold change (gandotinib),log2 fold change (tozasertib),log2 fold change (doramapimod),log2 fold change (bafetinib),log2 fold change [6]
OCRL (UniProt Q01968),-0.002,-0.105,0.074,0.123,-0.051,0.045,-0.006,0.016,-0.082,0.049,0.008,-0.029,-0.047,-0.029,-0.013,-0.009,0,0.033,0.001,0.047
NUDT5 (UniProt Q9UKK9),-0.137,0.052,-0.01,0.072,-0.018,0.034,0.006,0.004,0.003,-0.002,0.003,-0.036,0.007,-0.299 (active),0.051,0.211,-0.018,-0.015,-0.016,0.212
NUDT4 isoform 2 (UniProt Q9NZJ9),-0.001,-0.101,0.01,-0.07,0.073,0.025,-0.129,0.012,0.003,-0.023,-0.002,0.006,-0.018,-0.055,-0.013,0.061,0.065,-0.009,-0.006,0.011
MRPL58 (UniProt Q14197),0,-0.065,0.027,-0.045,0.033,0.011,-0.078,-0.021,-0.02,-0.04,0.035,-0.034,-0.063,0.365 (active),-0.034,-0.009,0.045,-0.026,-0.03,-0.119
NONO (UniProt Q15233),0.049,-0.126,0.04,-0.01,0.014,0.011,0.102,0.026,-0.004,0.007,-0.004,0.001,0.011,0.071,-0.01,-0.06,0.028,-0.014,-0.033,-0.04
NACC1 (UniProt Q96RE7),-0.02,-0.086,0.002,-0.01,0.016,0.022,0.024,0.018,-0.012,-0.019,-0.032,0.034,0.01,-0.066,-0.002,0.006,-0.015,-0.011,-0.078,0.044
OAT (UniProt P04181),-0.023,-0.016,-0.03,-0.016,-0.023,-0.022,0.091,0.036,0.006,0.008,-0.02,0.021,-0.034,-0.066,-0.025,0.063,0.01,-0.029,0,0.044
MXRA7 (UniProt P84157),-0.002,-0.056,-0.052,-0.239,0.131,0.051,-0.028,-0.19,-0.009,0.177,-0.039,–,0.103,-0.149,0.056,-0.008,-0.05,0.041,–,0.096
P2RY1 (UniProt P47900),-0.025,0.06,-0.077,–,-0.013,0.054,0.057,–,-0.068,–,-0.091,-0.444 (active),–,-0.02,0.092,0.012,0.1,–,0.021,0.007
NUDT6 (UniProt P53370),–,0.042,0.154,-0.002,-0.024,-0.021,-0.015,–,–,–,–,–,0.051,–,-0.034,–,0.132,-0.073,–,–
MYO9A isoform 4 (UniProt B2RTY4),0.034,-0.077,-0.013,-0.026,0.015,–,–,-0.035,0.04,0.009,-0.027,0.022,-0.03,-0.014,-0.019,-0.044,–,0.005,-0.103,0.036
NUDT5 (UniProt C9JYY9),–,–,0.026,–,–,0.066,-0.029,-0.092,–,-0.075,–,–,–,–,–,–,0.004,–,–,–
NUB1 (UniProt H7C5N1),–,0.209,–,–,–,–,–,–,–,–,–,–,–,–,–,–,–,–,–,–
PAGE2B (UniProt Q5JRK9),0.059,0.175,0.097,0.253,0.072,0.089,-0.001,0.053,-0.091,-0.051,0.216,–,0.051,0.267,0.011,-0.115,-0.017,0.025,–,-0.097
NFATC4 isoform 2 (UniProt Q14934),-0.062,–,–,-0.12,0.023,0.011,-0.032,0.048,0.244,0.132,0.039,0.003,-0.132,-0.187,-0.006,0.04,0.084,0.026,-0.305,0.192
MYO10 (UniProt Q9HD67),0.048,0.211,-0.012,-0.106,–,–,–,0.021,–,0.087,–,0.076,-0.042,0.696 (active),–,-0.016,–,-0.321,-0.456,-0.029
NTMT1 (UniProt S4R338),–,–,–,–,–,–,–,–,0.045,–,0.082,–,–,–,–,–,–,–,–,–
NR2C2 isoform 2 (UniProt P49116),0.075,-0.045,-0.03,0.058,0.1,-0.002,-0.022,–,-0.002,–,-0.014,-0.025,-0.004,0.064,-0.014,-0.079,-0.005,-0.004,0.145,-0.025
MT-ATP8 (UniProt P03928),0.044,0.072,0.08,0.017,–,-0.071,-0.139,-0.017,-0.078,-0.081,0.024,-0.002,-0.121,0.402 (active),–,-0.054,-0.078,0.011,-0.087,-0.107

# — the supplement of paper PMC10849652
